Entries with a potency or affinity are not part of this list. Active and inactive are the calls of the source.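 How the source made its calls: active means signal-lowering compounds whose fitted half-maximal concentration is at or below twice the top tested dose in every run; inconclusive means runs disagree, flat 30 to 70% inhibition, or poor curve fit; inactive means the rest.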
Target: Protein S100-A4 (Homo sapiens) (UniProt P26447)
Test: human S100A4 peptide interaction inhibition curves – biochemical, fluorescence polarization, cherry-picked hits, dose response (AID 687001)
Conditions: FP, S100A4/TAMRA-myosin IIA peptide binding; series mostly up to 11 µM

Protein S100-A4 (Homo sapiens), sequence (P26447 whole entry, looked up): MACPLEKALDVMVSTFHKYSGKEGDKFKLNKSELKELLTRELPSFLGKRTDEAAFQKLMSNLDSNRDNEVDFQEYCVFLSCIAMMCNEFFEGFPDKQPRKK

outcome, inactive:
Cc1ccc(C2=N/C(=C\c3ccc(F)cc3)C(=O)N2)cc1
O=C(c1ccc(Br)o1)N1CCC(Cc2ccccc2)CC1
Cc1cc(C)c(C(=O)COC(=O)CNC(=O)c2ccccc2C)c(C)c1
CN(C(=O)CCc1cn(C)c2ccccc12)c1ccc(Oc2cccnc2)cc1
O=C(N[C@H]1CC[C@@H](CCNS(=O)(=O)Cc2ccccc2)O[C@H]1CO)c1ccccc1F
Cc1cc(-c2nc(C)c(-c3nnc(SCC(=O)Nc4ccc(Cl)cc4)n3C)s2)no1
CN(C)C(=O)[C@H]1[C@H](CO)[C@H]2Cn3c(cccc3=O)[C@@H]1N2C(=O)c1ccccc1
CCOc1ccc(C2C(C(=O)c3ccco3)=C(O)C(=O)N2CCN2CCOCC2)cc1OCC (configuration not stated)
COc1ccccc1NC(=S)NC(=O)Cc1ccccc1
Cc1cc(C)nc(NC(=O)CCN2C(=O)c3ccccc3S2(=O)=O)n1
O=C(COC(=O)C1CC1)NCCc1ccccc1
O=C1CN(C(=O)COc2c(F)c(F)cc(F)c2F)c2ccccc2N1
O=C(/C=C/c1cccc(Cl)c1)NCCCN1CCOCC1
COc1nnc(-c2ccc(C)c(S(N)(=O)=O)c2)c2ccccc12
O=C(Cn1cc(COc2ccc3ccc(=O)oc3c2)nn1)c1ccc(O)cc1
CC(C)[C@@H]1C=C(C(=O)O)O[C@H](OCCCCO)C1
O=C(C[C@H]1C[C@@H]2c3cc(NC(=O)C4CCOCC4)ccc3O[C@@H]2[C@H](CO)O1)NCCN1CCCCC1
